Source: PubChem BioAssay (National Center for Advancing Translational Sciences (NCATS))
This is a sample that favours compounds with a hit; in the whole collection about 21% have one here.
CHX counter = counter-screen hit for Shiga toxin inhibitors, cycloheximide; cell reporter, cycloheximide protein synthesis inhibition counterscreen; max response, %; 300,000 tested, 12% active; AID 2314; in the data active = max response mostly above about 13%, no sharp cut-off; inactive = mostly below about 14%; note: read at 38.3 µM for the half of the compounds with a filed dose; 0% is about no effect
Pf growth 48h = P. falciparum growth inhibition at 48 hours (one generation) | P. falciparum luciferase growth in erythrocytes, 48 h | Potency, µM (doses to about 28.7 µM), inactives show at the top dose activity change, negative = inhibition, most hits filed as inhibitors | 310,000 tested, 5.9% active | AID 504832; note: potency is the fitted concentration of half-maximal effect; % is set by controls: 0 for no effect and ±100 for the full control effect
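Luciferase-expressing parasites in RBCs, 2% Hct / 0.1% parasitemia final; RPMI 1640 + 0.5% Albumax; 37 C, 5% CO2, one generation; luminescence read-out, lower signal = inhibition.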
Pf growth 96h = inhibits malaria parasite growth, 96 h. P. falciparum luciferase reporter growth, 96 h. Potency, µM (titrated, usually from 28.7 µM), for inactives: at the highest dose activity change, negative = inhibition, most hits filed as inhibitors. 320,000 tested, 6.9% active; note: potency is the fitted concentration of half-maximal effect; % is set by controls: 0 for no effect and ±100 for the full control effect
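Two-generation exposure (96 h) targets delayed-death phenotype. Reporter parasites carrying integrated firefly luciferase, in red cells at 2% hematocrit and 0.05% parasitemia final, kept at 37 C, 5% CO2; luminescence loss indicates inhibition.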
Shiga inhibitor = Shiga toxin inhibition; Vero cells, Shiga toxin protein synthesis inhibition reporter; 290,000 tested, 9.2% active; inhibition, % at 38.7 µM; AID 2315; in the data active = inhibition mostly above about 28%, no sharp cut-off; inactive = mostly below about 43%; note: 0% is about no effect
An asterisk follows results filed as active; ? = inconclusive; . = no result shown; + = active, no number. Unless noted, calls come from the whole dose curve; as a rule, active = well fitted inhibition curve with a large enough effect; inconclusive = small, poorly fitted or top-dose-only effect, or another doubt; inactive = no such curve, though single readings can be large or run the other way.

SMILES	CHX counter	Pf growth 48h	Pf growth 96h	Shiga inhibitor
Cc1ccccc1NC(=O)Nc1nc2ccc(S(C)(=O)=O)cc2s1	14	44%	?	+
O=C(Cn1ncc2c3ccccc3n(Cc3cccc(Cl)c3)c2c1=O)NCc1ccccn1	11	-19%	?	-4
Cc1ccc(OCc2cc(C(=O)N(C)Cc3cc(C4CC4)n[nH]3)no2)cc1C	9	-5%	-6%	32
CCOc1ccc(C(CCc2ccccc2)NC(=O)c2ccccc2)cc1OCC (stereo not drawn)	-3	4.7µM*	.	18
O=C(CNC(=O)c1ccccc1)N/N=C/C=C/c1ccccc1	-2	22%	121%	-6
CN(C)C(=C(C#N)C#N)N1CCN(c2ccc(Cl)cc2)CC1	-4	18%	-8%	-10
O=C(CCCOc1ccc(Cl)cc1Cl)Nc1ccccc1C(=O)O	42*	53%	54%	84*
C#CCNC(=O)C1=C[C@H](c2ccc(Br)cc2)C[C@H](OCCCCO)O1	12*	?	?	31*
c1ccc(-c2nnc3sc(-c4csc5c4CCCC5)nn23)cc1	13*	10µM*	23%	-35
Fc1cccc(CN(C2=NCCN2)c2c(Cl)cccc2Cl)c1	.	12µM*	3%	.
Cc1ccc(S(=O)(=O)Nc2ccc(NC(=O)c3cccnc3)cc2)cc1	-3	?	?	-8
Cc1ccc(S(=O)(=O)N(C)c2ccc(OCC(=O)Nc3nc4ccccc4s3)cc2)cc1	13	4.7µM*	3.3µM*	1
NC(=O)Cn1c(=O)n(C2CCCCC2)c(=O)c2c3c(sc21)CCCCC3	11	?	2.3µM*	-4
CC(=O)c1cccc(NC(=O)Cn2cnc(S(=O)(=O)N3CCCCC3)c2)c1	-4	1%	23%	-6
O=C(NCC1CCCCC1)c1cccc(S(=O)(=O)N2CCCC2)c1	.	10µM*	?	.
CC1=NOC2(C1)N(C)c1ccccc1C2(C)C (stereo not drawn)	12	39%	0%	24
C/C(=N\NC(=O)c1ccc(CSc2nncn2C)cc1)c1ccc(C#N)cc1	-1	?	?	-9
COc1cccc(CNC(=O)CCCc2c[nH]c3ccccc23)c1	-2	-21%	-13%	-3
CCOc1ccccc1/C=N/Nc1nc(C)cc(=O)[nH]1	-1	4%	-7%	-5
COc1ccccc1C(=O)NCCSCc1c(F)cccc1Cl	23*	?	10µM*	25
CCCc1cc(=O)oc2c3c(cc(OCC(=O)NCC4CCC(C(=O)O)CC4)c12)OC(C)(C)CC3 (stereo not drawn)	6	?	1.3µM*	-1
CC(C)C[C@@H](NC(=O)C1CCC(CNC(=O)[C@H](Cc2ccccc2)NC(=O)OC(C)(C)C)CC1)C(=O)O (stereo partly drawn)	-1	-12%	-9%	-7
Cc1ccc(C(=O)N/C(=C/c2ccco2)C(=O)NCCCn2ccnc2)cc1	5	19%	?	17
COc1ccc(S(=O)(=O)NCC(c2ccc(F)cc2)N2CCN(C)CC2)cc1 (stereo not drawn)	.	-19%	-4%	.
CC(=O)Nc1cccc(C(=O)/C=C/c2ccc(N(C)C)cc2)c1	42*	118%	105%	76*
SMILES	CHX counter	Pf growth 48h	Pf growth 96h	Shiga inhibitor
COc1ccc(NC(=O)CN(C)C(=O)c2cc3c(s2)CCC(C)C3)cc1 (stereo not drawn)	14*	-14%	-8%	19
Cc1cccc(C)c1NS(=O)(=O)c1ccc(OCCNS(C)(=O)=O)cc1	7	-9%	243%	-8
N#Cc1ccc(/C=C(\C(=O)C(=O)O)c2ccc3ccccc3n2)cc1	57*	95%	179%	74*
NC(=O)Cn1cc(/C=N\NS(=O)(=O)c2ccc(Cl)cc2)c2ccccc21	-2	9%	27%	-9
O=C(N/N=C/c1ccc(Sc2nc3ccccc3[nH]2)o1)c1ccncc1	-3	1%	-20%	10
O=C(Nc1ccc(Cl)cc1)OCc1cncs1	60*	42%	81%	121*
O=C(CCC(=O)c1ccccc1)NCCOc1ccccc1	0	4%	6%	20
CC(C)(C)OC(=O)N1CCC[C@H]1c1nnc(SCc2c(Cl)cccc2Cl)o1	-2	9.3µM*	?	-11
